Common to all, as to details: concentration: 1 μM, replicates: in singlicate; n = 1
Assay [1] relates to MST1R.
Assay [2] deals with T1, MST1.
T1 construct: gene STK4

For assay [3], the system named is T2, MST2.
T2 construct: gene STK3

The subject of assay [4] is T3, MST3.
T3 construct: gene STK24

Assay [5] deals with MST4.
Assay [6] relates to MTOR.
Assay [7] relates to MUSK.
In assay [8] the test system is MYLK2.
The test system of assay [9] is MYLK4.
Assay [10] concerns MYLK.

SMILES strings stand for the structures.
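Further: KINOMEscan kinase panel screen.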

As for `CSc1ccc(-c2nc3n(c2-c2ccncc2)CCC3)cc1` [SKF-105561], the “%Inh” value turned out to be 0% in [1]; 0% in assay [2]; 9% in assay [3]; 0% in [4]; 20% in assay [5]; 0% in assay [6]. Besides, the “%Inh” value in assay [7] is 0%; in assay [8], 3%; in assay [9], 0%; in assay [10] it was 0%.
With `O=C(Nc1n[nH]c2nc(-c3cccs3)c(Br)cc12)C1CCCC1` [SB-743341], the “%Inh” value was found to be 17% in [1]; 0% in [2]; 51% in [3]; 0% in [4]; 2% in [5]; 12% in [6]. Further, the “%Inh” value in assay [7] worked out at 37%; in assay [8] it was 97.7%; in assay [9] it was 17%; in assay [10], 24%.
`O=C1NC(=O)C(c2ccc(Cl)cc2)=C1Nc1cccc(Cl)c1` [SB-317651]: the “%Inh” value is recorded as 9% in [1]; 6% in [2]; 43% in [3]; 13% in [4]; 0% in assay [5]; 8% in assay [6]. In addition, the “%Inh” value amounted to 7% in [7], 30% in [8], 0% in assay [9] and 0% in assay [10].
`CNC(=O)c1ccc(C)c(-n2c(C)cc(OCc3ccc(F)cc3F)c(Br)c2=O)c1`: the “%Inh” value came to 0% in [1]; 0% in assay [2]; 0% in [3]; 0% in assay [4]; 0% in [5]; 33% in assay [6]. The “%Inh” value was 6% in assay [7], 9% in [8], 3% in assay [9] and 0% in [10].
For `CNc1cc(-c2ccc3c(N)n[nH]c3c2)nc(N)n1` [GSK2224810], the “%Inh” value turned out to be 27% in [1]; 0% in assay [2]; 0% in assay [3]; 24% in assay [4]; 0% in assay [5]; 0% in [6]. For the same molecule, the “%Inh” value came to 0% in assay [7], 64% in assay [8], 56% in assay [9] and 10% in assay [10].

The values are drawn from PMC5540273 (PLoS ONE, 2017).
